ELG1 repair inh – ELG1-dependent DNA repair inhibition. Potency, µM (highest dose often 46.1 µM), hits mostly inhibitors. 330,000 compounds, 2.3% hits. AID 504467. HEK293T ELG1-luciferase reporter, luminescence, 16 h; DNA damage induced by 5-fluorouridine; further: nearly all actives have a fitted effect of over 55% in size
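Quantitative HTS, concentration-response format. 2,000 cells/well co-treated with 5-fluorouridine and compound, 16 hr in 5% CO2 at 37 °C; ONE-Glo luminescence read after 30 min.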
A549 tox – kills or reduces viability of A549 cells in Nrf2 counter-screen. 390,000 compounds, 0.16% hits. Potency, µM (top dose mostly 46 µM), hits mostly inhibitors. A549 ARE-Fluc cells, CellTiter-Fluor viability, 18-24 h
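A549 ARE-Fluc cells in 5% FBS OPTI-MEM, 5000 cells/well, rested 2 h then exposed to compounds in concentration-response for 18-24 h at 37 °C. Viability by CellTiter-Fluor fluorescence (Ex 405/Em 525) after 30 min; luciferase luminescence (BugLite, 15 min, RT) read afterwards.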
Nrf2 activator – Nrf2 pathway activation | AREc32 ARE-luciferase reporter (MCF7-derived line), luminescence, 24 h | Potency, µM (titrated, usually from 46.1 µM), most hits filed as activators | 410,000 compounds, 0.31% hits | AID 624171; further: nearly all actives have a fitted effect of over 65% in size
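Luciferase luminescence (Steady-Glo, 30 min at room temperature) served as the read-out of ARE activation in AREc32 cells treated with compounds for 24 hr at 37 deg C.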
Nrf2 block – inhibitors of Nrf2 signaling; A549 ARE-Fluc reporter, luciferase luminescence, 18-24 h; Potency, µM (top dose mostly 46 µM), most hits filed as inhibitors; 360,000 compounds, 2.1% hits; further: nearly all actives have a fitted effect of over 60% in size
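Quantitative HTS in A549 cells stably bearing an antioxidant response element-firefly luciferase construct. Inhibition of Nrf2-driven transcription was scored by luminescence after 18-24 h of compound exposure at 37 °C.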
Of the large screens only hits and unclear results are named; the others gave an inactive call. This is a sample that favours compounds with a hit; in the whole collection about 3.7% have one here. The call rests on the fitted dose curve; in most records, active means well fitted curve in the direction sought with a large enough effect; inconclusive means small, poorly fitted or top-dose-only effect, or another doubt; inactive means no such curve, though single readings can be large; an effect the other way counts as inactive or inconclusive.

COc1ccc2oc(-c3cccc(NC(=O)c4sc5c([N+](=O)[O-])cccc5c4Cl)c3)nc2c1	none (no result: ELG1 repair inh)
Cc1cc(-c2ccc(C(C)C)c(S(=O)(=O)N3CCN(c4ccccn4)CC3)c2)on1	ELG1 repair inh 16.4µM
OC[C@H]1O[C@@](CO)(O[C@H]2O[C@H](CO)[C@@H](O)[C@H](O)[C@H]2O)[C@@H](O[C@H]2O[C@H](CO)[C@@H](O)[C@H](O)[C@H]2O)[C@@H]1O	none (no result: ELG1 repair inh)
O=C(COc1ccccc1F)Nc1ccc2nc(SCc3ccccc3)sc2c1	none (no result: ELG1 repair inh)
CCOC(=O)N1CCC(Nc2ncnc3c2cnn3-c2ccccc2)CC1	ELG1 repair inh inconclusive, Nrf2 block 16.4µM
O=C(CSc1nnc(NC(=O)c2ccccc2[N+](=O)[O-])s1)NC1CCCC1	none (no result: ELG1 repair inh)
COc1cccc(C(=O)NCc2cn3ccccc3n2)c1	Nrf2 block 23.1µM (no result: ELG1 repair inh)
COC(=O)c1ccc2c(=O)[nH]c(COC(=O)c3[nH]c(C)c(C(C)=O)c3C)nc2c1	ELG1 repair inh 5.8µM
CC1CN(c2nc3ccccc3nc2SCC(=O)Nc2ccc(F)cc2)CC(C)O1 (stereo not drawn)	ELG1 repair inh 16µM
CC1Cc2cc(S(=O)(=O)N3CCC(C(=O)Nc4ccccn4)CC3)ccc2N1C(=O)C1CCC1 (stereo not drawn)	ELG1 repair inh inconclusive, Nrf2 block 14.6µM
O=C(c1ccc2c(=O)n(Cc3ccc4c(c3)OCO4)c(=S)[nH]c2c1)N1CCN(Cc2ccccc2)CC1	Nrf2 block inconclusive (no result: ELG1 repair inh, Nrf2 activator)
COc1cc(/C=N/NC(=O)c2cc(-c3ccccc3)sc2N)cc(OC)c1OC	ELG1 repair inh 23.1µM, Nrf2 block 16.4µM
CCCCn1nc(NC(=O)c2cccs2)c2cc3ccccc3nc21	ELG1 repair inh inconclusive, Nrf2 block 12µM
CCC(OCC(O)CN1CCN(CCN2C(=O)c3cccc4cccc(c34)C2=O)CC1)c1ccccc1 (stereo not drawn)	ELG1 repair inh 20.6µM
CC1(C)CC(NC(=O)c2ccccc2NS(=O)(=O)c2ccc(Br)cc2)CC(C)(C)N1	none (no result: ELG1 repair inh)
COC(=O)c1sccc1NC(=O)c1cccc(F)c1	Nrf2 activator 10µM (no result: ELG1 repair inh)
CCn1c(CNC(=O)COc2ccc(C(C)C)cc2)nnc1SCC(=O)Nc1ccc(F)cc1	ELG1 repair inh inconclusive, Nrf2 block inconclusive
COc1ccc(NC(=O)C23CC4CC(CC(Cl)(C4)C2)C3)cc1S(=O)(=O)N1CCOCC1	ELG1 repair inh 16µM
CC(=O)c1c(C)[nH]c(C(=O)OCC(=O)Nc2ccc(C)cc2[N+](=O)[O-])c1C	ELG1 repair inh inconclusive, Nrf2 block 5.8µM
Cc1ccc(CNC(=S)NC2CCC(C(C)(C)C)CC2)cc1 (stereo not drawn)	Nrf2 block 20.6µM
Cc1ccccc1C(=O)N1CCN(c2ccc(NC(=O)c3cccc(OC(C)C)c3)cc2)CC1	ELG1 repair inh 16.4µM
O=C(C1CCC(CNc2nc(=S)[nH]c3ccccc23)CC1)N1CCN(c2ccc(F)cc2)CC1 (stereo not drawn)	ELG1 repair inh 23.1µM, A549 tox inconclusive, Nrf2 block inconclusive
Cc1cccc(CNc2ncnc3ccc(-c4ccc5c(c4)OCCO5)cc23)c1	ELG1 repair inh inconclusive, A549 tox inconclusive, Nrf2 block 14.6µM
CN(CC(=O)Nc1ccc(S(=O)(=O)N2CCCC2)cc1)Cc1ccc(Cl)cc1Cl	ELG1 repair inh inconclusive, Nrf2 block inconclusive
Cc1cc(=O)n(C(C)C(=O)N2CCCc3ccccc32)c2c1c(C)nn2-c1ccccc1 (stereo not drawn)	A549 tox inconclusive, Nrf2 block 18µM (no result: ELG1 repair inh)
O=C(COC(=O)c1cccs1)NCC1CCCCC1	none
CCC1(c2ccccc2)SCC(c2ccccc2)=NC1=O (stereo not drawn)	Nrf2 block 18µM (no result: ELG1 repair inh)
O=C(CSc1ccc2ccccc2n1)N/N=C/c1ccc(O)cc1	Nrf2 block inconclusive
CCOC(=O)C1C(C(=O)OC)=C(c2ccc(OC)cc2)c2ccccc2N1S(=O)(=O)C(F)(F)F (stereo not drawn)	ELG1 repair inh 12µM
COc1ccc(CN(Cc2ccccc2)C(=O)C2CC2)cc1COc1ccc(NC(C)=O)cc1	Nrf2 block 21µM (no result: ELG1 repair inh, Nrf2 activator)
N#Cc1c(NC(=O)CSc2nnc(-c3ccccc3)o2)sc2c1CCCC2	none
COc1ccc(-c2[nH]nc3nc(-c4cc(Br)ccc4OC)cc(C(=O)O)c23)cc1	Nrf2 block inconclusive (no result: ELG1 repair inh)
CC(C)CCNC(=O)C1CCN(S(=O)(=O)c2ccc3c(c2)CC(C)N3C(=O)C2CCC2)CC1 (stereo not drawn)	ELG1 repair inh inconclusive, Nrf2 block inconclusive
Cc1cccc(NC(=O)c2cc(-c3ccc(C)s3)nc3ccccc23)n1	ELG1 repair inh 6.51µM
Cc1nc(-c2ccccc2)cc(N2CCCC2)n1	Nrf2 activator inconclusive
COC(=O)c1ccc(NC(=O)CSc2nc3cccnc3n2C)cc1	ELG1 repair inh inconclusive, Nrf2 block inconclusive
Cc1ccc(CC(=O)Nc2c(C(=O)N3CCN(c4ccccc4F)CC3)oc3ccccc23)cc1	Nrf2 block inconclusive (no result: ELG1 repair inh)
COc1ccc(Cl)cc1Nc1nc2ccc(C)cc2n2cnnc12	ELG1 repair inh inconclusive
CC1(c2nnc(Cc3ccccc3)o2)CC(c2ccc(OC(F)(F)F)cc2)=NO1 (stereo not drawn)	Nrf2 block 23µM
CCCCNC(=O)C1(C)CCCCN1Cc1ccc(-c2ccccc2)cc1 (stereo not drawn)	none (no result: ELG1 repair inh, A549 tox, Nrf2 block)
Cc1cc(C)cc(Cn2ncc3c4sc(C)cc4n(C)c3c2=O)c1	none (no result: ELG1 repair inh, Nrf2 activator)
O=C(c1cc(-c2cccc(Cl)c2)nc2ccccc12)N1CCN(c2ccccn2)CC1	ELG1 repair inh 23µM
O=C(c1ccc2c(c1)C(=O)N(CCCO)C2=O)c1ccc2c(c1)C(=O)N(CCCO)C2=O	none (no result: Nrf2 block)
O=C(Nc1cccc(S(=O)(=O)NCc2ccco2)c1)c1cc(-c2ccccc2)nc2ccccc12	ELG1 repair inh 21µM, A549 tox inconclusive, Nrf2 block inconclusive
Cc1cccc2cc(C#N)c(NCCNC(=O)NC3CCCCC3)nc12	Nrf2 block 9.2µM
CN=c1scc(-c2ccccc2F)n1/N=C/c1ccc[nH]1	ELG1 repair inh inconclusive, Nrf2 block inconclusive
Cc1ccnc(OC(C(=O)O)C(OCCc2ccccc2)(c2ccccc2)c2ccccc2)n1 (stereo not drawn)	Nrf2 block inconclusive
COc1ccc(Nc2oc(-c3ccc(Cl)cc3)nc2C#N)cc1	ELG1 repair inh inconclusive, A549 tox inconclusive
C=CCn1c(SCC(=O)Nc2cccc(S(N)(=O)=O)c2)nnc1C1CCCCC1	none
COc1ccc(-n2nc3c(N4CCC(C(=O)NCc5cccc(C)c5)CC4)nnc(C)c3c2C)cc1	ELG1 repair inh 18µM, Nrf2 block inconclusive
COc1ccc(-c2ccc3oc(-c4ccc(OC)cc4)c(-c4ccc(OC)cc4)c3c2)cc1	none (no result: ELG1 repair inh)
O=C(Nc1ccn(-c2ccccc2)n1)c1ccc(S(=O)(=O)N2CCCCCC2)cc1	ELG1 repair inh 5.17µM, Nrf2 block inconclusive
Cc1cc(C(=O)COC(=O)c2ccccc2O)c(C)n1CC1CCCO1 (stereo not drawn)	ELG1 repair inh inconclusive, Nrf2 block inconclusive
CC12C=CC(=O)C=C1CCC1C3CCC(O)(C(=O)CO)C3(C)CC3OC312 (stereo not drawn)	none
O=C1C(=O)c2ccccc2C(O)=C1CCCCl	ELG1 repair inh 18µM
CCc1ccc(-c2nc3c(=O)n(C)c(=O)nc-3n(CC)n2)cc1	A549 tox inconclusive, Nrf2 block 15µM (no result: ELG1 repair inh, Nrf2 activator)
